“And” between values parts separate entries of the source, which are not always exact repeats. Equal values may be shown once. Where a name gives a salt, the structure may show the parent alone.
How the values were obtained:
Experiment in all cases: cell viability relative to vehicle control; higher = less cytotoxic
Settings in all cases: 10 µM
[1] = system: K562
In short: (§1)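 After removal of identity-inconsistent compounds, the Selleck bioactive, kinase and epigenetic probe libraries were screened on CRISPR-edited mutant clones and isogenic wild-type clones of four leukaemia lines. Plates were 384-well, each well holding 2000 cells in 50 µL medium and receiving a single 10 µM acoustically dispensed dose. CellTiter-Glo luminescence was read 48 h later, after the supernatant was taken off. Genedata Screener was used to express viability as percent of the on-plate vehicle control.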

[2] = system: MARIMO
In short: as §1

[3] = system: MOLM14
In short: as §1

[4] = system: OCI-AML2
In short: as §1

Row | Compound | cell viability ([1]; SRSF2 genotype: SRSF2 P95H/wt) | cell viability ([1]; SRSF2 genotype: SRSF2 wt/wt) | cell viability ([2]; SRSF2 genotype: SRSF2 P95H/wt) | cell viability ([2]; SRSF2 genotype: SRSF2 wt/wt) | cell viability ([3]; SRSF2 genotype: SRSF2 P95H/wt) | cell viability ([3]; SRSF2 genotype: SRSF2 wt/wt) | cell viability ([4]; SRSF2 genotype: P95H/wt) | cell viability ([4]; SRSF2 genotype: wt/wt)
1 | O=C(O)c1ccc(O)c2ncccc12 | 99.2% and 102% | 97.3% | 107% | 108% | 98.9% | 102% | 108% | 102%
2 | CN1CCC(=C2c3ccccc3CCc3cccnc32)CC1 [Azatadine dimaleate] | 100% and 108% | 94.1% | 92.2% | 102% | 91.9% | 100% | 88% | 99%
3 | Cn1cc(C2=C(c3cn(CCCSC(=N)N)c4ccccc34)C(=O)NC2=O)c2ccccc21 [Ro 31-8220 Mesylate] | 4.21% and 2.6% | 3.72% | 2.81% | 0.92% | 0.22% | -0.01% | 0.07% | 2.11%
4 | CC(=O)NC(CC(C)C)C(=O)O (stereo not given) [Acetylleucine] | 91.4% and 98.5% | 97% | 103% | 93.4% | 101% | 94.8% | 92.2% | 95.4%
5 | CC(C)C[C@H](NC(=O)[C@H](CCc1ccccc1)NC(=O)CN1CCOCC1)C(=O)N[C@@H](Cc1ccccc1)C(=O)N[C@@H](CC(C)C)C(=O)[C@@]1(C)CO1 [Carfilzomib (PR-171)] | 2.27% and 2.75% | 1.72% | 0.54% | 1.08% | 0.49% | 0.49% | 0.45% | 0.57%
6 | CC(=O)O[C@H]1CC(=O)OC(C)(C)[C@@H]2CC(=O)[C@]3(C)[C@H](CC[C@@]4(C)[C@@H](c5ccoc5)OC(=O)[C@H]5O[C@]543)[C@@]12C [Nomilin] | 101% and 95.9% | 97.8% | 87.1% | 105% | 99.2% | 104% | 94.8% | 101%
7 | O=c1c(O)c(-c2ccc(O)c(O)c2)oc2cc(O)cc(O)c12 [Quercetin (Sophoretin)] | 97.3% and 89.3% | 91.5% | 93.9% | 93.6% | 98.3% | 97.5% | 93.8% | 81.5%
8 | COc1ccc(C[C@@H]2c3cc(Oc4cc(C[C@@H]5c6cc(O)c(OC)cc6CCN5C)ccc4O)c(OC)cc3CCN2C)cc1 [Isoliensinine] | 50.4% and 50.8% | 61.2% | 10.2% | 16.6% | 2.24% | 1.04% | 0.44% | 0.95%
9 | COC(=O)C1(C)CCC2(C(=O)O)CCC3(C)C(=CCC4C5(C)CC(O)C(O)C(C)(CO)C5CCC43C)C2C1 (stereo not given) [Phytolaccagenin] | 108% | 113% | 111% | 103% | 111% | 111% | 105% | 98.5%
10 | c1coc(CNc2ncnc3[nH]cnc23)c1 [Kinetin (6-Furfuryladenine)] | 94.1% and 107% | 104% | 100% | 113% | 98.4% | 105% | 116% | 97.6%
11 | COC(=O)[C@H](CC(C)C)NC(=O)c1ccc(NC[C@@H](N)CS)cc1-c1cccc2ccccc12 [GGTI 298 TFA salt] | 7.41% and 14.8% | 31.9% | 55% | 51.1% | 41% | 50.6% | 40.6% | 37.7%
12 | CC1(C)C2CCC1(C)C(O)C2 (stereo not given) [Borneol] | 101% and 89.9% | 94.2% | 89.7% | 99.5% | 97.5% | 99.5% | 87.9% | 105%
13 | CCn1cc(-c2cccc(C(F)(F)F)c2)c2sc(C(=N)NC3CCS(=O)(=O)CC3)cc2c1=O | 68.1% and 71.5% | 69.9% | 55.8% | 45.3% | 27% | 32.3% | 22.6% | 42.1%
14 | O=C(Oc1coc(CSc2ncccn2)cc1=O)c1ccc([N+](=O)[O-])cc1 | 88.1% and 95.5% | 100% | 98.3% | 98.7% | 96.5% | 97.4% | 97.9% | 81.8%
15 | COc1cc(N2CCN(C)CC2)ccc1Nc1nccc(-c2cn(C)c3cnccc23)n1 | 63.7% and 63.4% | 79.2% | 41% | 39.1% | 3.24% | 1.65% | 6.46% | 11.4%
16 | CCOC(=O)c1[nH]c2cc(Cl)ccc2c1C(C(=O)NC(C)(C)C)N(C=O)Cc1ccc(Cl)cc1 (stereo not given) | 78.9% and 75.1% | 75.3% | 68.1% | 74.4% | 44.1% | 57.5% | 77.3% | 64.2%
17 | CC(=O)O[C@@]12CO[C@@H]1C[C@H](O)[C@@]1(C)C(=O)[C@H](O)C3=C(C)[C@@H](OC(=O)[C@H](O)[C@@H](NC(=O)OC(C)(C)C)c4ccccc4)C[C@@](O)([C@@H](OC(=O)c4ccccc4)[C@H]21)C3(C)C [Docetaxel Trihydrate] | 24.8% and 32.4% | 32.7% | 8.87% | 5.68% | 8.57% | 4.2% | 6.94% | 13.5%
18 | Cc1ccccc1CN1C2=NCCN2C(=O)C2=C1CCN(Cc1ccccc1)C2 [TIC10 analogue] | 98.2% and 97.9% | 95.9% | 104% | 104% | 103% | 103% | 88% | 101%
19 | C=CCc1cccc(/C=N/NC(=O)CN2CCN(Cc3ccccc3)CC2)c1O | 70.5% and 67% | 65.4% | 25.7% | 31.6% | 12.3% | 8.85% | 19.2% | 19.7%
20 | CC1(C)S[C@@H]2[C@H](NC(=O)Cc3ccccc3)C(=O)N2[C@H]1C(=O)O.CCN(CC)CCOC(=O)c1ccc(N)cc1 [Penicillin G Procaine] | 107% and 104% | 101% | 104% | 118% | 99.7% | 109% | 97.8% | 99.4%

Row | Compound | cell viability ([1]; SRSF2 genotype: SRSF2 P95H/wt) | cell viability ([1]; SRSF2 genotype: SRSF2 wt/wt) | cell viability ([2]; SRSF2 genotype: SRSF2 P95H/wt) | cell viability ([2]; SRSF2 genotype: SRSF2 wt/wt) | cell viability ([3]; SRSF2 genotype: SRSF2 P95H/wt) | cell viability ([3]; SRSF2 genotype: SRSF2 wt/wt) | cell viability ([4]; SRSF2 genotype: P95H/wt) | cell viability ([4]; SRSF2 genotype: wt/wt)
21 | CC1(C)CC[C@]2(C(=O)O)CC[C@]3(C)C(=CC[C@@H]4[C@@]5(C)CC[C@H](O)[C@@](C)(CO)[C@@H]5CC[C@]43C)[C@@H]2C1 [Hederagenin] | 103% and 102% | 97.1% | 98.4% | 112% | 106% | 105% | 120% | 107%
22 | CCOc1nc2cccc(C(=O)O)c2n1Cc1ccc(-c2ccccc2-c2nnn[nH]2)cc1 [Candesartan (Atacand)] | 91% and 88.3% | 89.3% | 91.7% | 100% | 94.7% | 93.5% | 83.1% | 87.3%
23 | O=C(O)c1cc(C(=O)O)c2c(n1)C(=O)C(=O)c1cc(C(=O)O)[nH]c1-2 [Pyrroloquinoline Quinone Disodium Salt] | 101% and 95.6% | 98.9% | 94.1% | 106% | 88.8% | 107% | 106% | 99.4%
24 | CNC(=O)c1ccc2cc([C@@]3(O)CCn4cncc43)ccc2c1 [TAK-700 (Orteronel)] | 107% and 98.8% | 97.3% | 93.2% | 105% | 101% | 100% | 95.6% | 104%
25 | O=C(NC1CCN(CCCCC2(C(=O)NCC(F)(F)F)c3ccccc3-c3ccccc32)CC1)c1ccccc1-c1ccc(C(F)(F)F)cc1 [Lomitapide Mesylate] | 0.41% and 0.38% | 0.33% | 0.5% | 0.68% | 0.26% | 0.3% | 0.27% | 0.3%
26 | OC[C@H]1O[C@H](OC[C@H]2O[C@H](O[C@]3(CO)O[C@H](CO)[C@@H](O)[C@@H]3O)[C@H](O)[C@@H](O)[C@@H]2O)[C@H](O)[C@@H](O)[C@H]1O [Raffinose] | 97.9% and 96.4% | 95.4% | 97.2% | 103% | 103% | 98.1% | 94.5% | 98.6%
27 | COC(=O)C1=CO[C@@H](O[C@@H]2O[C@H](CO)[C@@H](O)[C@H](O)[C@H]2O)[C@@H]2C(CO)=CC[C@H]12 [Geniposide] | 98.8% and 85.3% | 87.9% | 84.1% | 100% | 94.9% | 92.3% | 99.6% | 89.8%
28 | NC1CC1c1ccc(-c2cccc(O)c2)cc1 (stereo not given) | 96.2% and 104% | 97.1% | 88.3% | 106% | 99.4% | 99.1% | 87% | 92%
29 | Clc1ccc(COC(Cn2ccnc2)c2ccc(Cl)cc2Cl)cc1 (stereo not given) [Econazole nitrate (Spectazole)] | 67.2% and 76.7% | 70.1% | 64.3% | 71% | 58.2% | 73% | 57.8% | 52.4%
30 | C[S+](CC[C@H](N)C(=O)[O-])C[C@H]1O[C@@H](n2cnc3c(N)ncnc32)[C@H](O)[C@@H]1O (stereo not given in full) [Ademetionine] | 108% and 105% | 119% | 104% | 108% | 109% | 111% | 129% | 133%
31 | Cc1cccc(Nc2nc(N[C@@H]3CCCC[C@@H]3N)ncc2C(N)=O)c1 | 50.9% and 56.3% | 63.7% | 47.4% | 44.7% | 22% | 20.7% | 4.23% | 14.4%
32 | C=CC(=O)Nc1cccc(Sc2nc(Nc3ccc(N4CCN(C)CC4)cc3)ncc2Cl)c1 | 12.7% and 13.8% | 13.8% | 0.51% | 9.17% | 0.08% | 0.12% | 0.11% | 0.45%
33 | N[C@@H]1CN(c2c(F)cc3c(=O)c(C(=O)O)cn([C@@H]4C[C@@H]4F)c3c2Cl)CC12CC2 [Sitafloxacin hydrate] | 103% and 104% | 91.9% | 104% | 105% | 105% | 103% | 102% | 107%
34 | CN(C)C(=O)C(CCN1CCC(O)(c2ccc(Cl)cc2)CC1)(c1ccccc1)c1ccccc1 [Loperamide hydrochloride] | 45.5% and 54.9% | 49.4% | 55.5% | 61.6% | 58.5% | 59.7% | 44.2% | 54.9%
35 | CCC(=O)OCC(=O)[C@@]1(OC(=O)CC)[C@@H](C)C[C@H]2[C@@H]3CCC4=CC(=O)C=C[C@]4(C)[C@@]3(Cl)[C@@H](O)C[C@@]21C [Beclomethasone dipropionate] | 87.4% and 91.4% | 87.7% | 90% | 97.8% | 86% | 93% | 105% | 117%
36 | CC(C)(C)C(=O)Nc1ccc2c(c1)C(=O)C(=O)c1ccccc1-2 [SF1670 (PTEN inhibitor)] | 84.3% and 70.9% | 56.8% | 2.56% | 70.5% | 88.4% | 39.2% | 65.8% | 76.2%
37 | COc1cc(-c2cc(-c3cccc(O)c3)cnc2N)cc(OC)c1OC | 13.5% and 28.9% | 15.6% | 78.2% | 72.5% | 81.9% | 83% | 83.5% | 83.1%
38 | O=C(O)CCCC[C@@H]1SC[C@@H]2NC(=O)N[C@@H]21 [Biotin (Vitamin B7)] | 101% and 100% | 96.3% | 104% | 103% | 102% | 108% | 102% | 99.2%
39 | C[C@]12CC[C@@H]3c4ccc(O)cc4CC[C@H]3[C@@H]1CCC2=O [Estrone] | 100% and 92.7% | 103% | 94.5% | 96.6% | 101% | 99.1% | 101% | 113%
40 | CCN(CC)C(=O)/C(C#N)=C/c1cc(O)c(O)c([N+](=O)[O-])c1 [Entacapone] | 101% and 105% | 107% | 101% | 102% | 102% | 102% | 114% | 97.4%

Source: the supplement of paper PMC10981050
